High-throughput results deposited in PubChem by The Scripps Research Institute Molecular Screening Center.
Sampled rows, rich in hits. Any-hit rate of the full collection: about 4.5%.
DAX1 inh-1: DAX1 (NR0B1) inhibition, primary screen; actives 1.1% (n = 370,000); inhibition, % at 6.8 µM; HEK293T StAR-luciferase reporter, SF-1/DAX-1 repression relief;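 active means inhibition above the mean over all tested compounds plus 3 SD, cut at about 3.6% in these data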;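 further: higher inhibition means more luminescence from relief of DAX-1 repression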
hcDAF12 agonist: H. contortus DAF-12 activation, primary screen; actives 1.4% (n = 370,000); HEK293 hcDAF-12 lit1-tk-luc reporter, luminescence; 0% DMSO, 100% Δ7-dafachronic acid; activation, % at 6.8 µM;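 active means activation above the mean of all tested compounds plus 3 SD, cut at about 5.5% in these data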
ssDAF-12 act: activates DAF-12 receptor from parasite S. stercoralis; HEK293 ssDAF-12/GRIP1 lit1-tk-luc reporter, luminescence; % of 3 µM dafachronic acid response; actives 1% (n = 370,000); activation, % at 6.8 µM; AID 652126;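 active means activation above the mean over all tested compounds plus 3 SD, cut at about 0.9% in these data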
GAA850 FXN act: frataxin GAA850 promoter activation. HEK293 lucGAA850 FXN promoter luciferase reporter, 24 h; percent of 10 µM SAHA response. activation, % at 6 µM. actives 0.56% (n = 360,000);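 active means activation above the average of all compounds screened plus 3 SD, cutoff fixed separately per campaign, cut at about 7.5% in these data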
hgDAF-12 ag: agonists of H. glycines DAF-12 nuclear receptor; HEK293 GAL4-hgDAF12 UAS-luciferase reporter, agonist luminescence; normalized to butyrate control; activation, % at 6.8 µM; actives 1.8% (n = 370,000); AID 687014;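 active means activation above a cutoff set at the mean of all screened compounds plus 3 SD, cut at about 10% in these data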
DAX1 inh-2: inhibitors of human orphan nuclear receptor DAX1 (NR0B1); HEK293 Gal4-DAX1 luciferase reporter, luminescence; actives 0.99% (n = 340,000); inhibition, % at 6.75 µM; P51843;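 active means inhibition above the mean over all tested compounds plus 3 SD, cut at about 4.2% in these data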;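 further: inhibition shows as a rise in luminescence from relieved DAX1 repression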
Target sequence (P51843 207-470 limits assumed): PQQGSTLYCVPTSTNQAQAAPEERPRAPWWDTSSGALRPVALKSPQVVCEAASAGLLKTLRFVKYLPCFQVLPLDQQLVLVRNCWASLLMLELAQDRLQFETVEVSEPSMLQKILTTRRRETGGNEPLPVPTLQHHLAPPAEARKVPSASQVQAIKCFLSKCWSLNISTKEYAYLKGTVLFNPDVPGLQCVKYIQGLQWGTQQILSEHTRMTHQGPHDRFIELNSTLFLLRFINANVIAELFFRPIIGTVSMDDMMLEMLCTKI
hgDAF12 ag: confirmation of H. glycines DAF-12 agonists | shares compounds with hgDAF-12 ag | HEK293 GAL4-hgDAF12 luciferase reporter, agonist mode; percent of butyrate response | activation, % at 6.8 µM | actives 80% (n = 3,300) | AID 743050;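 active means mean activation over triplicate wells above the hit cutoff derived from the earlier primary screen, cut at about 11% in these data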
LXRb DAF12 ctr: counter-screen for DAF-12 agonists: agonists of human LXR-beta | AID 743051 | 3,300 tested, under 10 active | shares compounds with hgDAF-12 ag | activation, % at 6.8 µM | HEK293 Gal4-LXR luciferase reporter, 24 h;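 active means mean activation of the triplicate above a set limit carried over from the primary screen, none filed active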
Target sequence (P55055 whole entry, looked up, the tested form may be a part): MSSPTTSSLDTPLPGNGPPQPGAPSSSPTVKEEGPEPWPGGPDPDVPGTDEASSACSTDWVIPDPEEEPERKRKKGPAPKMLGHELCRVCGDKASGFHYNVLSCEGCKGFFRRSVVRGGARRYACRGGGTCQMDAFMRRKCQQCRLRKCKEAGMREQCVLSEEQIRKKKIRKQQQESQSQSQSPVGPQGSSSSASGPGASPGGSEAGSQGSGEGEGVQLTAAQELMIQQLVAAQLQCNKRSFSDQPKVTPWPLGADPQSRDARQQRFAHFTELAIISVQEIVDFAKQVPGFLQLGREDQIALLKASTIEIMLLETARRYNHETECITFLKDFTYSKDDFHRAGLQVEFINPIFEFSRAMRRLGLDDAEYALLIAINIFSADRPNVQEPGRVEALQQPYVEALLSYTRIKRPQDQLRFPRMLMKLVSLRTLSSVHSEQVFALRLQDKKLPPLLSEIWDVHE
Hits are given with their value.

Cc1ccc(-c2cc(C(=O)NCC3CCCO3)no2)cc1 (configuration not stated) was read as DAX1 inh-1 inactive, hcDAF12 agonist inactive, ssDAF-12 act inactive, GAA850 FXN act inactive, hgDAF-12 ag 14.3, DAX1 inh-2 inactive, hgDAF12 ag 13.1 and LXRb DAF12 ctr inactive.
CCOc1cc(OCC)cc(C(=O)N2CCC[C@@H]2C(=O)N2CCC[C@@H]2C(=O)NCc2cccc(OC)c2)c1 was read as DAX1 inh-1 inactive, hcDAF12 agonist inactive, ssDAF-12 act inactive and hgDAF-12 ag inactive.
`COC(=O)Cc1nnn2c1[C@H](C)[C@@H](OC)c1cccc(Cl)c1-2` gave DAX1 inh-1 inactive, hcDAF12 agonist inactive, ssDAF-12 act inactive and hgDAF-12 ag inactive.
Screening CC(C)[C@H](N)C(=O)N[C@H](C(=O)N1CCC2CCN(S(=O)(=O)c3ccccc3)CC21)C(C)C (some centres not stated) returned DAX1 inh-1 inactive, hcDAF12 agonist inactive, ssDAF-12 act inactive and hgDAF-12 ag inactive.
`COc1ccc(CNc2nc3ccccc3n2C)c(O)c1` gave DAX1 inh-1 4.5, hcDAF12 agonist inactive, ssDAF-12 act inactive, GAA850 FXN act inactive, hgDAF-12 ag 17.2, DAX1 inh-2 inactive, hgDAF12 ag 20.6 and LXRb DAF12 ctr inactive.
Screening CC(=O)C(/C=N/c1cc(-c2ccc(C)cc2)nn1-c1ccccc1)=C(\C)O returned DAX1 inh-1 inactive, hcDAF12 agonist 5.6, ssDAF-12 act 1.1, GAA850 FXN act inactive, hgDAF-12 ag 19, DAX1 inh-2 inactive, hgDAF12 ag inactive and LXRb DAF12 ctr inactive.
For CCOC(=O)[C@]12CCCCC/C=C\1N(CCc1ccc(Cl)cc1)C(=O)[C@H]2CC(=O)NCCc1ccccc1OC the results were DAX1 inh-1 inactive, hcDAF12 agonist inactive, ssDAF-12 act inactive and hgDAF-12 ag inactive.
`COc1ccc(-c2nc3ccccc3c(=O)n2CCOc2ccc(C)cc2C)cc1` gave DAX1 inh-1 inactive, hcDAF12 agonist inactive, ssDAF-12 act inactive, GAA850 FXN act inactive, hgDAF-12 ag inactive and DAX1 inh-2 inactive.
Screening Cc1nn(Cc2c(F)c(F)c(F)c(F)c2F)c(C)c1NC(=O)c1cccc(COc2ccc(Cl)cc2)c1 returned DAX1 inh-1 inactive, hcDAF12 agonist inactive, ssDAF-12 act inactive, GAA850 FXN act inactive, hgDAF-12 ag 15.0, DAX1 inh-2 inactive, hgDAF12 ag inactive and LXRb DAF12 ctr inactive.
Screening CC(c1ccc(NC(=O)OC(C)(C)C)cc1)c1cn(C)c2ccccc12 (configuration not stated) returned DAX1 inh-1 inactive, hcDAF12 agonist 5.7, ssDAF-12 act inactive, hgDAF-12 ag 14, hgDAF12 ag inactive and LXRb DAF12 ctr inactive.
`O=C(NCc1ccco1)c1cc(-c2ccc(F)cc2)on1` gave DAX1 inh-1 inactive, hcDAF12 agonist inactive, ssDAF-12 act inactive, GAA850 FXN act inactive, hgDAF-12 ag 16.6, DAX1 inh-2 inactive, hgDAF12 ag 14.9 and LXRb DAF12 ctr inactive.
O=S(=O)(c1ccccc1)N1CCN(S(=O)(=O)c2ccc3c(c2)OCCO3)CC1 was read as hcDAF12 agonist inactive, ssDAF-12 act inactive and hgDAF-12 ag inactive.
For Cc1[nH]c2ccccc2c1CC(=O)Nc1ccc(Nc2cccnc2)c(-c2ccc(Cl)c(Cl)c2)c1 the results were DAX1 inh-1 inactive, hcDAF12 agonist inactive, ssDAF-12 act inactive and hgDAF-12 ag inactive.
For c1ccc(CSc2ncn(-c3ccccc3)n2)cc1 the results were DAX1 inh-1 inactive, hcDAF12 agonist inactive, ssDAF-12 act inactive, GAA850 FXN act inactive, hgDAF-12 ag 14, DAX1 inh-2 5.0, hgDAF12 ag 19 and LXRb DAF12 ctr inactive.
`CC(=O)Oc1ccccc1/C=C/c1ccc2ccccc2[n+]1C` gave DAX1 inh-1 inactive, hcDAF12 agonist 6.0, ssDAF-12 act 1.9, GAA850 FXN act inactive, hgDAF-12 ag 13.4, DAX1 inh-2 inactive, hgDAF12 ag 11.1 and LXRb DAF12 ctr inactive.
Screening CCCCNC(=O)N(O)C1N(/N=C/c2cccnc2)C(=S)SC1(C)C (configuration not stated) returned DAX1 inh-1 inactive, hcDAF12 agonist inactive, ssDAF-12 act inactive, GAA850 FXN act inactive, hgDAF-12 ag inactive and DAX1 inh-2 inactive.
For CC1=CC2=NC(=O)/C(=C\c3cccn3CCOc3ccccc3C)C(=N)N2O1 the results were DAX1 inh-1 inactive, hcDAF12 agonist inactive, ssDAF-12 act inactive, GAA850 FXN act inactive, hgDAF-12 ag inactive and DAX1 inh-2 inactive.
O=C(N/N=C/c1ccccc1OC(F)F)C1=COCCO1 was read as DAX1 inh-1 inactive, hcDAF12 agonist inactive, ssDAF-12 act inactive, GAA850 FXN act inactive, hgDAF-12 ag inactive and DAX1 inh-2 inactive.
Screening C/C(=N\NC(=O)c1csc(C)c1C)c1ccc(C)s1 returned DAX1 inh-1 inactive, hcDAF12 agonist inactive, ssDAF-12 act inactive, GAA850 FXN act inactive, hgDAF-12 ag 13.5, DAX1 inh-2 inactive, hgDAF12 ag 10.7 and LXRb DAF12 ctr inactive.
For Cc1ccccc1C(=O)Nc1ccc(Br)cn1 the results were DAX1 inh-1 inactive, hcDAF12 agonist inactive, ssDAF-12 act inactive, GAA850 FXN act inactive, hgDAF-12 ag 14, DAX1 inh-2 inactive, hgDAF12 ag 16 and LXRb DAF12 ctr inactive.
For CSCC(=O)Nc1nc(-c2ccc3c(c2)OCCO3)cs1 the results were DAX1 inh-1 inactive, hcDAF12 agonist inactive, ssDAF-12 act inactive, GAA850 FXN act inactive, hgDAF-12 ag 16.6, DAX1 inh-2 inactive, hgDAF12 ag 14.3 and LXRb DAF12 ctr inactive.
For CCCC[C@@H]1CNC(=O)C(=O)N1CCc1cccc(F)c1 the results were DAX1 inh-1 inactive, hcDAF12 agonist inactive, ssDAF-12 act inactive and hgDAF-12 ag inactive.
For COc1ccc(NC(=O)Nc2cccc(C)n2)cc1 the results were DAX1 inh-1 inactive, hcDAF12 agonist inactive, ssDAF-12 act inactive, GAA850 FXN act inactive, hgDAF-12 ag 17, DAX1 inh-2 inactive, hgDAF12 ag 12 and LXRb DAF12 ctr inactive.
Screening COc1ccc(C(=O)Nc2nc3cc(OC)c(OC)cc3c(=O)[nH]2)cc1 returned DAX1 inh-1 inactive, hcDAF12 agonist inactive, ssDAF-12 act inactive, GAA850 FXN act inactive, hgDAF-12 ag inactive and DAX1 inh-2 inactive.
For COc1cc(CNc2ccc(N3CCCC3)cc2)ccc1OCc1ccccc1F the results were GAA850 FXN act inactive and DAX1 inh-2 inactive.
CCOC(=O)CC1Sc2ccccc2NC1=O (configuration not stated) was read as GAA850 FXN act inactive and DAX1 inh-2 inactive.
`O=C(Nc1ccc(Br)cn1)c1ccc(Br)s1` gave DAX1 inh-1 inactive, hcDAF12 agonist 6.2, ssDAF-12 act inactive, GAA850 FXN act inactive, hgDAF-12 ag 20, DAX1 inh-2 inactive, hgDAF12 ag 20 and LXRb DAF12 ctr inactive.
